± gives the standard deviation of the averaged measurements.
Tests used:
[1] = system: DLD1; experiment: nucleolar normality score relative to DMSO (fraction of DMSO control); RPE1 is a non-cancer human cell line; higher = more normal nucleoli (less nucleolar stress)
Description: (§1)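 Selected screen hits were validated in hTERT lines (BJ5TA, CHON-002, RPE1) and cancer lines (DLD1, HCT116). Cells were immunostained for nucleolin and UBF and the nucleolar normality score was measured per field of view, with 4 fields per drug. Scores are normalized to each cell line's own DMSO control. Dose and time are not stated for this panel.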

[2] = system: HCT116; experiment: as above
Description: as §1

**Q.** Which nucleolar normality score [1] does the source give for `CC[C@@]1(O)C(=O)OCc2c1cc1n(c2=O)Cc2cc3ccccc3nc2-1` [Camptothecin] here?
**A.** Its nucleolar normality score is 0.402 ± 0.049.

**Q.** And the nucleolar normality score [2]?
**A.** Its nucleolar normality score is 0.407 ± 0.015.
